The values below come from ChEMBL document CHEMBL3988442, “University of Dundee, Small-Polar-MMV Screening Library” (2021).

For some assays here: Potency and affinity values are given separately.

Holding throughout (parameters): scale not given: direction of the effect not stated beside the values
In assay [1] the target is Protein translocase subunit SecA (Escherichia coli (strain K12)) (UniProt P10408). In words: Assay to Identify E. coli SecA ATPase Inhibitors. It counts as functional. Conditions: 30 µM.
In assay [2] the target is T1, Ubiquitin-activating enzyme e1, putative (Leishmania donovani (strain BPK282A1)) (UniProt E9BSI1).
T1 sequence (whole entry): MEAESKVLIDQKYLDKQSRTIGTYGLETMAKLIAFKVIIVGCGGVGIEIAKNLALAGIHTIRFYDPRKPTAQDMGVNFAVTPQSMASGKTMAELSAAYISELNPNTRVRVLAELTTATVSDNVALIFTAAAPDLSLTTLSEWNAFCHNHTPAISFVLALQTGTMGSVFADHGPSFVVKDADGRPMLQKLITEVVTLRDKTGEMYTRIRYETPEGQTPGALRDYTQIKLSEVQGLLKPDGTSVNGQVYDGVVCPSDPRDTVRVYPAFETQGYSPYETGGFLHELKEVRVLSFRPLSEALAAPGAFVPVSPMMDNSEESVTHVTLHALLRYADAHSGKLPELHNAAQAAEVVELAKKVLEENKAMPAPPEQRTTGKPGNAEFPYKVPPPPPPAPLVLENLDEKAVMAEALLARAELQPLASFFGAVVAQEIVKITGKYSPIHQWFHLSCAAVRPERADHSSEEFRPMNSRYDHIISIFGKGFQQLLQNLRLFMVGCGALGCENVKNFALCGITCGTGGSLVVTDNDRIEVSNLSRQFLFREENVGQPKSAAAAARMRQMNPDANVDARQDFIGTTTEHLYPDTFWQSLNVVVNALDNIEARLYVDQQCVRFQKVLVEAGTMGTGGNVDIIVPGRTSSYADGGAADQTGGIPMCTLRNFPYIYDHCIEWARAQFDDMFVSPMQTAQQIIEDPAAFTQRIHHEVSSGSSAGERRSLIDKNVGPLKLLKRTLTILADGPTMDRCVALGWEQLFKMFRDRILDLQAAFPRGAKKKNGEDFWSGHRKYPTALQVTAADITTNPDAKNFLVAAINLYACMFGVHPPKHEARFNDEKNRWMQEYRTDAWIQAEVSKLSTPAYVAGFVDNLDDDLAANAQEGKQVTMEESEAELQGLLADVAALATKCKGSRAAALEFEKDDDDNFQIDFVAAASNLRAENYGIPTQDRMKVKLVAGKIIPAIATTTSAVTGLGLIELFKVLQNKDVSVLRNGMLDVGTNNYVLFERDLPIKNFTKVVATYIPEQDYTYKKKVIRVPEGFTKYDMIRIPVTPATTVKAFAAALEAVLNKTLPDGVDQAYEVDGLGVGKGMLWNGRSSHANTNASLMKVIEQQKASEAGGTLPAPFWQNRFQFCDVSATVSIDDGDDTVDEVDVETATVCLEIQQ
Nature of the assay: Leishmania donovani Ubiquitin Activating Enzyme (LdE1). Conditions: 30 µM. The class given is functional.

The target in assay [3] is AMP-activated protein kinase, AMPK (Homo sapiens) (UniProt P54646+O43741+P54619+Q9UGJ0+Q9Y478+Q13131+Q9UGI9). In words: AMP-dependent Kinase enzyme assay. An in vitro enzyme assay that detects ADP turnover that is directly proportional to AMPK activity. This uses naive AMPK that is activated during the assay with MK-8722. As to conditions: 30 µM. The class given is functional.

Assay [4] concerns the target Sialic acid-binding Ig-like lectin 9 (Homo sapiens) (UniProt Q9Y336). Nature of the assay: Hs-Siglec9 ALPHAscreen SOP 20170721. As to conditions: 10 µM.
Assay [5] deals with Trypanosoma cruzi. Nature of the assay: Trypanosoma cruzi phosphomannomutase and mannose-1-phosphate guanylyltransferase assay. The class given is functional. Conditions: 10 µM.
The target in assay [6] is T2, Arginase-2, mitochondrial (Homo sapiens) (UniProt P78540).
T2 sequence (whole entry): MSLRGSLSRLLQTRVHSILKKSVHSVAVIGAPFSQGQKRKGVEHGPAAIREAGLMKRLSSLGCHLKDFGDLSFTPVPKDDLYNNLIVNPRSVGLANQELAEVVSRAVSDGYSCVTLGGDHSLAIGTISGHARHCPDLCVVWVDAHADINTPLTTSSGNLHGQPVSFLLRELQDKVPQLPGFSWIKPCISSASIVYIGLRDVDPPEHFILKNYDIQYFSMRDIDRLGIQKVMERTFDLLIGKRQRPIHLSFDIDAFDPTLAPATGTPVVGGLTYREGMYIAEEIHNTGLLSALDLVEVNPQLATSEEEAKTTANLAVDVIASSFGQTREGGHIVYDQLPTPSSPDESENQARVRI
Nature of the assay: in vitro enzyme assay to detect the production of urea directly proportional to the activity of Arginase II. Also: in the data most compounds retested in dose-response had high values. The class given is functional. As to conditions: 33.3 µM.

Assay [7] deals with T3, Proteasome subunit beta (Trypanosoma cruzi) (UniProt O96673).
T3 sequence (whole entry): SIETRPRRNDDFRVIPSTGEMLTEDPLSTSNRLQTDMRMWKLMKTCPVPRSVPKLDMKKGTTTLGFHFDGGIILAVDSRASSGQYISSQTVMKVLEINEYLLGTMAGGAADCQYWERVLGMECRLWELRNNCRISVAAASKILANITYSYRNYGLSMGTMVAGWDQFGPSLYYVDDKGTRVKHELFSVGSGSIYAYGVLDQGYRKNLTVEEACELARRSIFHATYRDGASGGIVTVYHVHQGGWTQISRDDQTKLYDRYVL
In words: Trypanosoma cruzi proteasome chymotrypsin-like activity (TcProtChymo) assay. Also: in the data most compounds retested in dose-response had high values. It counts as functional. Conditions: 9.37 µM.

The species named for assay [8] is Homo sapiens. In words: To identify inhibition of the IFN signalling (Jak-Stat) pathway via expression of an eGFP reporter gene under the control of an IFN-stimulated response element (ISRE) containing MxA promoter. It counts as functional. As to conditions: 30 µM.
Assay [9] has as its target T4, Tyrosyl-tRNA synthetase, putative (Trypanosoma cruzi (strain CL Brener)) (UniProt Q4DSP6).
T4 sequence (whole entry): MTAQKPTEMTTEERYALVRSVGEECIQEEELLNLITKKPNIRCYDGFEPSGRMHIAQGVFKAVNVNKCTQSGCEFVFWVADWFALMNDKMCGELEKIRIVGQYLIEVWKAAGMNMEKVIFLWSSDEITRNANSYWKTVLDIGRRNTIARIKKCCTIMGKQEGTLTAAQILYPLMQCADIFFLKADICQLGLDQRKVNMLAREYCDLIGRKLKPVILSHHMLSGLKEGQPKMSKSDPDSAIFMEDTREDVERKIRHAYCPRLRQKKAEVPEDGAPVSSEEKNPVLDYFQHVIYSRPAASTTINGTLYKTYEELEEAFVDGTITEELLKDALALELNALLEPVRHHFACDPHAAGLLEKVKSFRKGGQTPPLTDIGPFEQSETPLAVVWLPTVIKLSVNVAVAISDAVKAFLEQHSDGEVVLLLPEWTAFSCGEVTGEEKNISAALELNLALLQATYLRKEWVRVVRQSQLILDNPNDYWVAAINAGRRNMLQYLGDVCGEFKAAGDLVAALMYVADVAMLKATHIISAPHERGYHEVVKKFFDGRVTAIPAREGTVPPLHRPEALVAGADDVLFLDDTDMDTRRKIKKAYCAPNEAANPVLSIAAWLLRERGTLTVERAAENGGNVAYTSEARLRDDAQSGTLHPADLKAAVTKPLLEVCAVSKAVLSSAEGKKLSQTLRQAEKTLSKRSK
Nature of the assay: Trypanosoma cruzi tyrosyl tRNA synthetase (TcYRS) _High Tyrosine SOP. Also: in the data most compounds retested in dose-response had high values. The class given is functional. As to conditions: 30 µM.

For assay [10], the target named is T4, Tyrosyl-tRNA synthetase, putative (Trypanosoma cruzi (strain CL Brener)). Nature of the assay: Trypanosoma cruzi tyrosyl tRNA synthetase (TcYRS) SOP. The class given is functional. As to conditions: 30 µM.
Assay [11] addresses Chromo domain-containing protein 1 (Saccharomyces cerevisiae (strain ATCC 204508 / S288c) (Baker's yeast)) (UniProt P32657). In words: ScCHD-1 Enzyme Inhibition Assay. Also: in the data most compounds retested in dose-response had high values. It counts as functional. Conditions: 30 µM.

Chain of Sialic acid-binding Ig-like lectin 9 (Homo sapiens) (Q9Y336 whole entry): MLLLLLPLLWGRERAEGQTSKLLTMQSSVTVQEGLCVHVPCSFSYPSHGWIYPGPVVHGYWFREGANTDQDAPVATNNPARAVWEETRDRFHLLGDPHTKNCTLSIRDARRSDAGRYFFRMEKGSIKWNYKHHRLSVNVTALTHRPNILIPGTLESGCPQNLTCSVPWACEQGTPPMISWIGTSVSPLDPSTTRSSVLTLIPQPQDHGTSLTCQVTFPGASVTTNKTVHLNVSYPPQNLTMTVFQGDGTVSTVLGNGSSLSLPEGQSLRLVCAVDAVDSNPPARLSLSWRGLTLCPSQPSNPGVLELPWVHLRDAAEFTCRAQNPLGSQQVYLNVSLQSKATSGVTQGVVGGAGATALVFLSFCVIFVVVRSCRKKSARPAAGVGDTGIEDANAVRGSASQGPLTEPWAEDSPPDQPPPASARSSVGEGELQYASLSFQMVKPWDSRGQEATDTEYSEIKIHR
Chain of Chromo domain-containing protein 1 (Saccharomyces cerevisiae (strain ATCC 204508 / S288c) (Baker's yeast)) (P32657 whole entry, the tested form may be a part): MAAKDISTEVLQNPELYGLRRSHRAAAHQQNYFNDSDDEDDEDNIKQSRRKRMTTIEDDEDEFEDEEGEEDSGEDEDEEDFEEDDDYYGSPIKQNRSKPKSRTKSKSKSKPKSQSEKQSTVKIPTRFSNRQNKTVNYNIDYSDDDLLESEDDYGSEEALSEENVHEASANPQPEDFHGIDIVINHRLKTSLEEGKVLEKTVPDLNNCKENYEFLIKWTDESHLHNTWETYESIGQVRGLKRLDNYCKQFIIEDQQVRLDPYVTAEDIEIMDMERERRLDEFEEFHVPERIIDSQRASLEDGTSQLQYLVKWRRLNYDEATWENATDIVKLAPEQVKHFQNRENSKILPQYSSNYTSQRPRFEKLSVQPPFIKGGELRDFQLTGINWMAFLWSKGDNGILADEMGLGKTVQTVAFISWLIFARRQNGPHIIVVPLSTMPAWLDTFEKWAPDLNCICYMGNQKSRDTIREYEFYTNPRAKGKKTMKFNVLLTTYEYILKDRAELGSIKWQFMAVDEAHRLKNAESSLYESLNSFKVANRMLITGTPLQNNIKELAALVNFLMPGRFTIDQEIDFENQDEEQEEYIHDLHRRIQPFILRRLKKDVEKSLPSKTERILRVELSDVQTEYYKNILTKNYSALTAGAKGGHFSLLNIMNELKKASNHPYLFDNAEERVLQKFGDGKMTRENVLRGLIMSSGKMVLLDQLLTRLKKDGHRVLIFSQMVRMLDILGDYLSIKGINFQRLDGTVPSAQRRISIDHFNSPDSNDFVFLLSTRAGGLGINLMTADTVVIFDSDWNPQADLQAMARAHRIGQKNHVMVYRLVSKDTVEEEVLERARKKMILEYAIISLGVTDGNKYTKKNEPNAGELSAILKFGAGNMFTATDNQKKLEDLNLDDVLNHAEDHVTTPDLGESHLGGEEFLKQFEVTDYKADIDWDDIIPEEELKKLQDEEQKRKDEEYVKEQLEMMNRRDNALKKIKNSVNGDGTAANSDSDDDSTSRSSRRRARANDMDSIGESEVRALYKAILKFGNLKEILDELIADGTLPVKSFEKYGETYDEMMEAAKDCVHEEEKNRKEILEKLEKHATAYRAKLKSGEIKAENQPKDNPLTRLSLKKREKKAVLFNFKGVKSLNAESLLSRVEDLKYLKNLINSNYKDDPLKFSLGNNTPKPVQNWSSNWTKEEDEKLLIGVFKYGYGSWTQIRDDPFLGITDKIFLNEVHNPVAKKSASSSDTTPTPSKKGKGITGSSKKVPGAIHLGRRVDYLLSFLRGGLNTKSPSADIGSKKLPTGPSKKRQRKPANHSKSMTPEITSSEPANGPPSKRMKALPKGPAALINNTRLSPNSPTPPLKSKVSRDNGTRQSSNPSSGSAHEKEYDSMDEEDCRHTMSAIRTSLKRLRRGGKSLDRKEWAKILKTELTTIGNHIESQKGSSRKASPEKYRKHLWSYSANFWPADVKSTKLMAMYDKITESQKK
Chain of Protein translocase subunit SecA (Escherichia coli (strain K12)) (P10408 whole entry): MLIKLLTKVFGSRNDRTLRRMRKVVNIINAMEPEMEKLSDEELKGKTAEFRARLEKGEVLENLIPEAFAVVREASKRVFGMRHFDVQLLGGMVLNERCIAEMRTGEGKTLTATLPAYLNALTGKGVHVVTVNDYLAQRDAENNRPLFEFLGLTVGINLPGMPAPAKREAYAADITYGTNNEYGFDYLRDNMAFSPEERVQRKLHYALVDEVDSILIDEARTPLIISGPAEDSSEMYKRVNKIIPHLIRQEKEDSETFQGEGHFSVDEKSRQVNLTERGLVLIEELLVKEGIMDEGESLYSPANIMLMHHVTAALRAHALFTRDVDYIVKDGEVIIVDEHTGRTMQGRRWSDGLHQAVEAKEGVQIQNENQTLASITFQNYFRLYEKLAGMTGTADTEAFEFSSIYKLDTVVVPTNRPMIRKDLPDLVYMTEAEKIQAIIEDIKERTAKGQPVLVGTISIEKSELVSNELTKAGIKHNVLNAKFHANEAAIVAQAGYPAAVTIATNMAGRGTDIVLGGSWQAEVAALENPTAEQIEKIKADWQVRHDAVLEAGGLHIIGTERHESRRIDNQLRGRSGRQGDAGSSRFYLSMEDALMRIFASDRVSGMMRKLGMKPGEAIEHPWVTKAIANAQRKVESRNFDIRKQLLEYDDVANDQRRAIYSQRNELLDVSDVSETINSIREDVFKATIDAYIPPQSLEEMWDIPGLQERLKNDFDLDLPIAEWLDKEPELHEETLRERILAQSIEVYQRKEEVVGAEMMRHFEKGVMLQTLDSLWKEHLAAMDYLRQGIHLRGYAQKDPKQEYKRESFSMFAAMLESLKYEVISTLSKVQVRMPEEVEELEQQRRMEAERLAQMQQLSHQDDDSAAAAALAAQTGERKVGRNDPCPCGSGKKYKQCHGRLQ

For `CC(C)NC(=O)C1CN(C(N)=O)Cc2ccnn2C1` (stereo not given), the Percent Effect in [1] is -0.679%; in assay [2] it was 10.7%; in [3], 5.48%; in [4], 1.25%; in assay [5] it was 0.579%; in [6], -58.2%. Besides, the Percent Effect is 9.91% in assay [7]; 0.0597% in [8]; 3.12% in assay [9]; 15% in assay [10]; -5.6% in assay [11].

Turning to `Cn1cc(Br)c(=O)c(NS(=O)(=O)c2cc(F)ccc2Cl)c1`, the Percent Effect in assay [1] is -3.11%; in [2], 2.7%; in [3], -8.02%; in assay [4], 5.84%; in assay [5], 9.07%; in assay [6], -2.38%. Besides, the Percent Effect was 13.3% in assay [7]; 6.19% in [8]; 0.529% in assay [9]; -2.44% in assay [10]; -0.642% in assay [11].

As for `CN(C(=O)C1CSCN1S(=O)(=O)c1ccc(F)cc1)C1CC1` (stereo not given), the Percent Effect is -6.46% in assay [1]; 0% in [2]; -0.918% in [3]; 1.18% in assay [4]; -5.57% in assay [5]; -2.73% in assay [6]. The Percent Effect in assay [7] is 6.27%; in assay [8], -19.6%; in assay [9], 3.23%; in assay [10], 11.1%; in assay [11], 0.714%.

As to `c1ccc(-n2ccnc2)c(CNCC2CNc3ccnn3C2)c1` (stereo not given), the Percent Effect in [1] was -2.24%; in assay [2], 18.2%; in [3], -5.79%; in assay [4] it was 12.2%; in assay [5] it was 7.68%; in assay [6], 1.07%. Also, the Percent Effect in assay [7] was 2.53%; in assay [8], 17.5%; in assay [9], 5.83%; in [10] it was 21.9%; in assay [11], -7.36%.

Regarding `CC(CCc1ccco1)NC(=O)Nc1cc(C(F)(F)F)c[nH]c1=O` (stereo not given), the Percent Effect in [1] was -8.08%; in assay [2], 7.89%; in [3], 40.7%; in assay [4], 3.56%; in assay [5], 0.467%; in [6], -3.24%. Also, the Percent Effect in [7] was 13.1%; in [8] it was 17%; in assay [9] it was 7.39%; in assay [10] it was 13.6%; in assay [11], -2%.

Turning to `CC(C)Cc1nc(OCC(=O)O)c(C#N)c2c1CCC2`, the Percent Effect was 1.44% in [1]; 9.33% in assay [2]; -5.52% in [3]; -3.77% in assay [4]; 1.57% in assay [5]; -2.29% in assay [6]. Further, the Percent Effect in assay [7] is 9.24%; in [8] it was 3.54%; in assay [9] it was -1.06%; in assay [10], 2.56%; in [11] it was -8.05%.

Consider `Cc1ccsc1CN(C)C(=O)Cn1nc(-c2ccc(F)cc2)oc1=O`, for which the Percent Effect in assay [1] is -0.652%; in assay [2], 13.2%; in assay [3] it was 1.09%; in assay [4] it was -2.29%; in assay [5], 3.8%; in [6], -3.55%. The Percent Effect in [7] was 22.5%; in assay [8], 10.2%; in [9], -8.51%; in [10], 0%; in [11], -6.06%.

As to `CC(C)(C#N)C(=O)N1CCCC(c2cc(C(F)(F)F)[nH]n2)C1` (stereo not given), the Percent Effect in assay [1] was -6.75%; in assay [2], 16.2%; in [3] it was -6.25%; in assay [4] it was 19.3%; in assay [5] it was 3.44%; in assay [6], -2.03%. Also, the Percent Effect in assay [7] is 4.85%; in assay [8] it was 14.8%; in assay [9] it was 2.97%; in assay [10] it was 11%; in [11], -8.63%.

For the compound `Cc1nc(NCCc2ccc(Cl)cc2)cc(C(=O)N2CCCCC2)n1`, the Percent Effect in [1] is -1.97%; in assay [2], 7.79%; in assay [3], 7.85%; in assay [4] it was -0.26%; in assay [5], -8.16%; in assay [6] it was -16.6%. Further, the Percent Effect is 22.6% in assay [7]; 10.8% in assay [8]; 0% in assay [9]; 1.24% in assay [10]; -2.69% in assay [11].

In the case of `CCN1Cc2c(C(=O)NCC3CC3)ncn2-c2ccccc2S1(=O)=O`, the Percent Effect is 3.87% in assay [1]; -5.48% in assay [2]; -3.01% in assay [3]; 4.85% in [4]; 3.37% in assay [5]; -0.399% in [6]. The Percent Effect in assay [7] was 16%; in assay [8] it was -1.54%; in assay [9] it was 0%; in assay [10], 18.5%; in assay [11] it was -2.17%.
